Test results taken from PubChem BioAssay AID1159580 (chemical genetic matrix, 2015).
Out of some 5,500 compounds screened, about 2,000 (36%) were called active. Roughly 18% stayed inconclusive and do not appear here. Cut-off read from the data, not from the text of the source: active = normalized growth mostly below about 0.91 (no sharp cut-off); inconclusive = no clear call, values can overlap the other calls; inactive = mostly above about 0.92. Some of the results follow.

Assay: chemical genetic growth profiling, strain panel (AID 1159580);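 note: tested at 20 µM; growth read once vehicle control cultures reached saturation at 30 °C; 1 = growth at the plate median or of vehicle wells; lower values mean less growth of the strain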
Conditions: S. cerevisiae deletion strains, growth OD

Measured: normalized growth

NC(Cc1ccc(N(CCCl)CCCl)cc1)C(=O)O (stereo not given)
inactive: locus YAL013W, strain DEP1, active compounds read low 0.981 | locus YAL040C, strain CLN3, active compounds read low 0.995 | locus YCL061C, strain MRC1 (second series), active compounds read low 0.996 | locus YDR150W, strain NUM1, active compounds read low 1.01 | locus YDR363W, strain ESC2, active compounds read low 0.986 | locus YER002W, strain NOP16, active compounds read low 0.974 | locus YGR078C, strain PAC10, active compounds read low 0.976 | locus YJR075W, strain HOC1, active compounds read low 1 | locus YMR263W, strain SAP30, active compounds read low 0.997 | locus YMR307W, strain GAS1, active compounds read low 1 | locus YNL153C, strain GIM3, active compounds read low 1.04 | locus YNL175C, strain NOP13, active compounds read low 0.977 | locus YNL197C, strain WHI3, active compounds read low 0.983 | locus YNL224C, strain SQS1, active compounds read low 1.01 | locus YOR083W, strain WHI5 (second series), active compounds read low 0.993

OCCc1ccccc1
inactive: locus YAL021C, strain ccr4, active compounds read low 0.971 | locus YAL026C, strain drs2, active compounds read low 0.98 | locus YAL030W, strain snc1, active compounds read low 0.968 | locus YBL061C, strain skt5, active compounds read low 0.985 | locus YBR009C, strain hhf1, active compounds read low 0.976 | locus YBR023C, strain chs3, active compounds read low 0.992 | locus YBR171W, strain sec66, active compounds read low 0.968 | locus YBR231C, strain swc5, active compounds read low 0.989 | locus YBR279W, strain paf1, active compounds read low 0.989 | locus YCL011C, strain gbp2, active compounds read low 0.989 | locus YCL016C, strain dcc1, active compounds read low 0.994 | locus YCL061C, strain MRC1, active compounds read low 0.994 | locus YCL069W, strain vba3, active compounds read low 0.99 | locus YCR088W, strain abp1, active compounds read low 0.983 | locus YDL005C, strain med2, active compounds read low 0.989 | locus YDL040C, strain nat1, active compounds read low 0.999 | locus YDR001C, strain nth1, active compounds read low 0.974 | locus YDR069C, strain doa4, active compounds read low 0.981 | locus YDR137W, strain rgp1, active compounds read low 0.948 | locus YDR159W, strain sac3, active compounds read low 0.98 | locus YDR195W, strain ref2 0.947 | locus YDR297W, strain sur2, active compounds read low 0.984 | locus YDR334W, strain swr1, active compounds read low 0.94 | locus YDR335W, strain msn5, active compounds read low 0.982 | locus YDR392W, strain spt3, active compounds read low 0.999 | locus YEL003W, strain gim4, active compounds read low 0.981 | locus YEL037C, strain rad23, active compounds read low 0.986 | locus YEL061C, strain CIN8 (second series), active compounds read low 0.977 | locus YER015W, strain faa2, active compounds read low 0.987 | locus YER016W, strain bim1, active compounds read low 0.99 | locus YER111C, strain swi4, active compounds read low 0.982 | locus YER155C, strain BEM2 (second series), active compounds read low 0.975 | locus YFR010W, strain ubp6, active compounds read low 0.973 | locus YGL167C, strain pmr1, active compounds read low 0.99 | locus YGL173C, strain kem1, active compounds read low 0.957 | locus YGL227W, strain vid30, active compounds read low 0.971 | locus YGL240W, strain doc1, active compounds read low 0.977 | locus YGL253W, strain hxk2, active compounds read low 0.986 | locus YHR013C, strain ard1, active compounds read low 0.99 | locus YHR027C, strain rpn1, active compounds read low 0.961 | locus YHR030C, strain SLT2, active compounds read low 0.97 | locus YHR079C, strain IRE1, active compounds read low 0.951 | locus YHR142W, strain chs7, active compounds read low 0.972 | locus YJL092W, strain hpr5, active compounds read low 0.988 | locus YJL095W, strain BCK1 (second series), active compounds read low 0.986 | locus YJL095W, strain BCK1, active compounds read low 1.02 | locus YJL115W, strain asf1, active compounds read low 0.976 | locus YJL129C, strain trk1, active compounds read low 1.03 | locus YJL154C, strain vps35, active compounds read low 0.969 | locus YJL164C, strain tpk1, active compounds read low 1 | locus YJL166W, strain qcr8, active compounds read low 0.989 | locus YJL187C, strain SWE1, active compounds read low 0.987 | locus YJR066W, strain TOR1, active compounds read low 0.952 | locus YKL160W, strain elf1, active compounds read low 0.996 | locus YKR026C, strain gcn3, active compounds read low 0.983 | locus YKR091W, strain srl3, active compounds read low 0.994 | locus YLL001W, strain dnm1, active compounds read low 0.999 | locus YLL026W, active compounds read low 0.97 | locus YLL041C, strain sdh2, active compounds read low 0.984 | locus YLR027C, strain aat2, active compounds read low 0.965 | locus YLR113W, strain HOG1, active compounds read low 1.01 | locus YLR221C, strain rsa3, active compounds read low 0.982 | locus YLR258W, strain gsy2, active compounds read low 0.992 | locus YLR262C, strain YPT6 (second series), active compounds read low 0.961 | locus YLR320W, strain mms22, active compounds read low 0.987 | locus YLR342W, strain FKS1, active compounds read low 0.988 | locus YLR357W, strain rsc2, active compounds read low 1 | locus YLR370C, strain arc18, active compounds read low 0.988 | locus YLR384C, strain iki3, active compounds read low 0.979 | locus YML120C, strain ndi1, active compounds read low 0.995 | locus YMR058W, strain fet3, active compounds read low 0.98 | locus YMR125W, strain sto1, active compounds read low 0.982 | locus YMR129W, active compounds read low 0.99 | locus YMR205C, strain PFK2, active compounds read low 0.963 | locus YMR231W, strain pep5, active compounds read low 0.99 | locus YNL071W, strain lat1, active compounds read low 0.986 | locus YNL183C, strain NPR1, active compounds read low 0.958 | locus YNL209W, strain ssb2, active compounds read low 0.988 | locus YNL248C, strain rpa49, active compounds read low 0.994 | locus YNL322C, strain KRE1 (second series), active compounds read low 0.988 | locus YNR049C, strain mso1, active compounds read low 0.975 | locus YOR001W, strain rrp6, active compounds read low 0.993 | locus YOR070C, strain gyp1, active compounds read low 0.986 | locus YOR080W, strain dia2, active compounds read low 0.996 | locus YOR083W, strain WHI5, active compounds read low 0.995 | locus YOR106W, strain vam3, active compounds read low 0.976 | locus YOR231W, strain MKK1, active compounds read low 0.973 | locus YOR265W, strain rbl2, active compounds read low 1 | locus YOR270C, strain vph1, active compounds read low 0.949 | locus YOR290C, strain snf2, active compounds read low 0.986 | locus YPL051W, strain arl3, active compounds read low 0.995 | locus YPL078C, strain atp4, active compounds read low 0.976 | locus YPL106C, strain sse1, active compounds read low 0.916 | locus YPL240C, strain hsp82, active compounds read low 0.997 | locus YPL256C, strain CLN2, active compounds read low 0.981
